Test results from PubChem BioAssay AID777 (Sanford-Burnham Center for Chemical Genomics, 2007).
Out of some 96,000 compounds screened, about 19,000 (20%) were called active. A selection follows. Unmarked numbers belong to inactive results.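 How the source made its calls: active means blocking of liver enzyme CYP2C9 beyond about 50% at 5 µM (limit read from the data); inactive means the rest.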

Biological target: Cytochrome P450 2C9 (Homo sapiens) (UniProt P11712)
Assay: blockers of cytochrome P450 2C9 activity – biochemical, luminescence, ADME assay, primary screen (AID 777)
Conditions: CYP2C9 Supersomes, luciferin-H conversion, at 5 µM, stronger effect = higher value

Chain of Cytochrome P450 2C9 (Homo sapiens) (P11712 whole entry, looked up): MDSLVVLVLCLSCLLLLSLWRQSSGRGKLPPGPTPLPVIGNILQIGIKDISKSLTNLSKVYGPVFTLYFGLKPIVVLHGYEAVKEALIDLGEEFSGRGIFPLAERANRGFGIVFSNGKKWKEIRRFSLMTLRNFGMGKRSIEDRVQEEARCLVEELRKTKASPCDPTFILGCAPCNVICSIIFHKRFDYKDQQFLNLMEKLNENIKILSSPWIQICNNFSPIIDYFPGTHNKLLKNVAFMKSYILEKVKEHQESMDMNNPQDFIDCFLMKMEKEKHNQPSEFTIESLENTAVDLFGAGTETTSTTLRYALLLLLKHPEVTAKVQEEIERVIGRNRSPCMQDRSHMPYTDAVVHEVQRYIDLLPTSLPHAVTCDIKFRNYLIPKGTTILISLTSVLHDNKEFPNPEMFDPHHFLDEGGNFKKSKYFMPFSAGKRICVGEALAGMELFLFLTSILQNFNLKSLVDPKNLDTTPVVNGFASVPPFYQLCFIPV

First: O=C(O)CSCc1ccc(C(=O)O)o1
Second: O=C(CSCc1c(F)cccc1Cl)NCC1CCCO1 (stereo unspecified)
The inhibition of the first is higher: 13.1% for the first, -7.5% for the second.

First: O=C(O)c1ccc(F)c(S(=O)(=O)Nc2ccccc2)c1
Second: O=C(Nc1cccc(C(=O)N2CCCC2)c1)c1ccccc1
The inhibition of the first is lower: 17% for the first, 31.3% for the second.

Going from `CSc1ccc(S(=O)(=O)NCc2ccc(Cl)cc2)cc1` to `Cc1noc(C)c1S(=O)(=O)NCCc1ccc(S(N)(=O)=O)cc1`, the inhibition rises from -49.2% to -3.8%.

Going from `CCn1cc(C(=O)N2CCN(C3CCCCC3)CC2)c2cc(OC)c(OC)cc2c1=O` to `COc1ccccc1N1CCN(C(=O)c2ccc(S(=O)(=O)N3CCCCC3)cc2)CC1`, the inhibition rises from 19% to 45.8%.

Going from `Cc1cc2ncn(CCCCOc3ccccc3)c2cc1C` to `Cc1nc2nc(COc3ccccc3)[nH]n2c(=O)c1C`, the inhibition falls from 27.5% to 1.1%.

Compared with `CCOC(=O)c1ccc(NC(=O)Cn2nnc(-c3ccc(C)cc3)n2)cc1`, `CCOC(=O)c1ccc(NC(=O)CS(=O)(=O)c2cn(CC)c3ccccc23)cc1` is lower in inhibition: 32% for the first, 20.9% for the second.

First: CCOC(=O)c1cccc(NC(=O)CCc2c(C)nc3ncnn3c2C)c1
Second: CCOC(=O)c1cn(CC(=O)Nc2ccc(C(C)C)cc2)nn1
The inhibition of the first is lower: 15.2% for the first, 17.6% for the second.

First: CCCc1nc2scc(-c3ccc(C)cc3)c2c(=O)n1N
Second: Cc1ccc(-c2nnc(C)c(N3CC(C)OC(C)C3)n2)cc1 (stereo unspecified)
The inhibition of the first is higher: 27.6% for the first, 17.3% for the second.

Compared with `CCCNC(=O)c1ccccc1NC(=O)CSCc1ccc(OC)cc1`, `COc1ccc(CNC(=O)CCn2cccc2)cc1` is higher in inhibition: 15.3% for the first, 20.4% for the second.

Going from `CC(C)(CNCC(O)c1ccccc1)N1CCOCC1` (stereo unspecified) to `c1ccc(COc2nsnc2N2CCOCC2)cc1`, the inhibition rises from -3.5% to 30.3%.

Going from `CCOC(=O)C1(Cc2ccc(O)cc2)NC(c2ccccc2F)C2C(=O)N(C)C(=O)C21` (stereo unspecified) to `CCOC(=O)c1ccc(N2C(=O)CC(N(C)Cc3ccccc3)C2=O)cc1` (stereo unspecified), the inhibition rises from -15.1% to -9.5%.

Compared with `Cc1nc([N+](=O)[O-])nn1C12CC3CC(CC(Br)(C3)C1)C2`, `CN1CCN(CC(=O)C23CC4CC(CC(C4)C2)C3)CC1` is lower in inhibition: 18.8% for the first, 5.7% for the second.

Going from `CCN1CC=C2C(C#N)=C(N)C(C#N)(C#N)[C@H](c3ccoc3)[C@H]2C1` to `CCOC(=O)N1CC=C2C(C#N)=C(N)C(C#N)(C#N)[C@H](c3cccs3)[C@H]2C1`, the inhibition rises from -2.3% to 11.7%.

Going from `CCOc1ccc(C(=O)NC(C(=O)NCc2ccccn2)C(C)C)cc1` (stereo unspecified) to `COc1ccc(C(=O)NCc2cn3ccccc3n2)cc1`, the inhibition falls from 6.7% to 2.4%.

Compared with `Cc1cc(C)cc(NC(=O)c2cccc(NC(=O)C3C4CC5OC(=O)C3C5C4)c2)c1` (stereo unspecified), `Cc1ccnc(NC(=O)c2ccc(NC(=O)c3ccco3)cc2)c1` is higher in inhibition: -1.1% for the first, -0.6% for the second.

Going from `C/C(N)=C(\C#N)C(=O)NCCc1ccccn1` to `CC(C)=C(NC(=O)c1ccco1)C(=O)NCCc1nc2ccccc2[nH]1`, the inhibition falls from -7.1% to -29.7%.

Compared with `Cc1ccc2nc(SCc3nnc(-c4ccccc4[N+](=O)[O-])o3)c(C#N)cc2c1`, `Fc1ccc(-c2nnc(CSc3nnc(-c4ccc5c(c4)OCO5)o3)o2)cc1` is lower in inhibition: 20% for the first, -13.3% for the second.

First: COc1ccc(OC)c(NC(=O)c2cnn(-c3ccccc3Cl)c2NC(=O)c2ccco2)c1
Second: COC(=O)c1ccc(NC(=O)c2ccco2)cc1
The inhibition of the first is higher: 24.5% for the first, 24% for the second.

Going from `CCn1cc(C(=O)N/N=C(/C)c2ccc(F)cc2)c(=O)c2cc(F)c(N3CCCC3)cc21` to `Cc1ccc(NC(=O)N2CCC(C(=O)NCc3ccc(F)cc3)CC2)cc1`, the inhibition rises from 5.7% to 34%.

Going from `CN(c1ccccc1)c1ccc(/C=c2\s/c(=C(/C#N)C(=O)C(C)(C)C)n(Cc3ccco3)c2=O)cc1` to `CN(C)c1ccc(-n2cccc2/C=C2/SC(=Nc3ccc(F)cc3)NC2=O)cc1`, the inhibition falls from 41.9% to 5.1%.

Compared with `C=CCn1c(=N)n(CC(O)COc2ccc(OC)cc2)c2ccccc21` (stereo unspecified), `COc1ccc(-n2nnc3c(=O)n(CC(=O)N4CCC(Cc5ccccc5)CC4)cnc32)cc1` is higher in inhibition: -0.2% for the first, 17.9% for the second.

Going from `COCCCn1c(CCC(=O)O)ccc1-c1ccc(F)cc1` to `CCCOC(=O)CC1C(=O)NCCN1Cc1ccc(F)cc1` (stereo unspecified), the inhibition falls from 39.8% to 6.4%.

Compared with `Cc1cc(C)c2c(c1)cc(C)c1nnc(SCC(=O)Nc3cc(C)on3)n12`, `COc1ccc(C)cc1NC(=O)CSc1nc(SC)ns1` is lower in inhibition: 10.5% for the first, -3.2% for the second.

First: CCCS(=O)(=O)N1CCCC(C(=O)N2CCN(c3ccccc3)CC2)C1 (stereo unspecified)
Second: O=C(CSc1nc2ccccc2o1)N1CCN(c2ccccc2)CC1
The inhibition of the first is lower: -1.6% for the first, 29.7% for the second.

Compared with `Cc1nnsc1S(=O)(=O)Cc1ccccc1Cl`, `Cc1cc(C)nc(N2C(=O)CC(Cc3ccccc3)C2=O)n1` (stereo unspecified) is lower in inhibition: 3.2% for the first, -14% for the second.

Compared with `COC(=O)[C@@H](NC(=O)NCc1cccc(OC)c1)C(C)C`, `CCCCC(=O)N/N=C(\C)CC(=O)Nc1cc(Cl)ccc1OC` is lower in inhibition: -12.5% for the first, -51.9% for the second.

First: CCCOc1cccc(C(=O)Nc2nnn(CCC)n2)c1
Second: CCCOc1ccccc1-c1nc(SCCC(=O)O)n[nH]1
The inhibition of the first is higher: 38.6% for the first, -1.3% for the second.

Compared with `CCC(CC)C(=O)N1CC(=O)Nc2ccc(Br)cc2C1c1ccccc1` (stereo unspecified), `CCS(=O)(=O)c1ccc2oc(SCC(=O)N3c4ccccc4CC3C)nc2c1` (stereo unspecified) is lower in inhibition: 49.6% for the first, 46.1% for the second.

Compared with `S=c1[nH]nc2c3c4c(sc3ncn12)CCCC4`, `Cc1ccc(Cn2nnc3c(=O)n(CC(=O)N4CCCCC4)cnc32)cc1` is lower in inhibition: 20.5% for the first, -4.1% for the second.

First: COC(=O)c1ccc(S(=O)(=O)N2CCC(c3nc4ccccc4o3)CC2)cc1
Second: O=C(c1cccc(C(=O)N2CCc3ccccc32)n1)N1CCc2ccccc21
The inhibition of the first is higher: 16.8% for the first, 8.6% for the second.

First: CC(C)OCCCNC(=O)C1CC(=O)N(C2CCCCCCC2)C1 (stereo unspecified)
Second: CCC(C)(C(=O)NC1CCCCC1)N(C)C(=O)c1ccc2c(c1)OCO2 (stereo unspecified)
The inhibition of the first is lower: -4.2% for the first, -1.7% for the second.

Compared with `CC(CN1CCCCC1)OC(=O)c1ccccc1Cl` (stereo unspecified), `O=C(c1cc(-c2ccccc2O)on1)N1CCCC1` is lower in inhibition: 9.2% for the first, -51.3% for the second.

Going from `CCOC(=O)c1sc2nc(SC)nc(-c3ccccc3)c2c1N` to `CNC(=O)c1nnn(-c2ccccc2)c1C(=O)NC`, the inhibition falls from 13.3% to -7.1%.

First: Cc1cc(Oc2ccccc2)nc(N2CCOCC2)n1
Second: Cc1occc1C(=O)N1CCCc2ccccc21
The inhibition of the first is higher: 26.5% for the first, -1.8% for the second.

Going from `COCc1[nH][nH]c(=O)c1C=Nc1ccc(F)cc1F` to `COc1ccc(C)cc1NC(=O)CCS(=O)(=O)c1cccc2nonc12`, the inhibition rises from -10% to 34.9%.

`Cc1ccc(N2C(=O)C3C(c4ccccc4)(C2=O)C3(c2ccccc2)c2ccccc2)cc1` (stereo unspecified) and `CC(=NCc1ccc2c(c1)OCO2)C1=C(O)c2ccccc2C1=O` are the same in inhibition: 28.1% for the first, 28.1% for the second.

Compared with `CCOC(=O)N1CCC(NC(=O)CN2C(=O)COc3ccc(C(C)(C)C)cc32)CC1`, `O=C(c1cc(-c2cccs2)on1)N1CCCCC1` is lower in inhibition: 10.3% for the first, -21.4% for the second.

Going from `O=C1C(C=NCC2CCCO2)=C(O)c2ccccc21` (stereo unspecified) to `O=C(O)c1cccnc1NC1CCCC1`, the inhibition rises from 3.5% to 4.1%.

Compared with `CC(Sc1sc(=S)sc1SC(C)C(=O)O)C(=O)O` (stereo unspecified), `CCn1c(CSc2ncccn2)nnc1SCC(=O)N1c2ccccc2CC1C` (stereo unspecified) is lower in inhibition: 10.2% for the first, -1.7% for the second.

For `CSc1ccc(S(=O)(=O)Nc2cccc(F)c2)cc1`, the inhibition was 93.8% (active).
For `CCOC(=O)c1cccc(NC(=O)CCn2nnc3ccccc32)c1`, the inhibition was 53.3% (active).
For `CCOC(=O)c1nnn(CC(=O)Nc2cccc(F)c2)c1C(=O)OCC`, the inhibition was 60.3% (active).
In the case of `CCSc1ccccc1C(=O)NCc1ccc(OC)cc1`, the inhibition is reported as 53.8% (active).
In the case of `N#CC1=C(N)C(C#N)(C#N)[C@H](c2ccsc2)[C@H]2COCC=C12`, the inhibition is reported as 61.4% (active).
`O=C(Nc1ccc(Br)cc1)c1cccc(NC(=O)C2C3CC4OC(=O)C2C4C3)c1` (stereo unspecified) was tested, and the inhibition was 66.4% (active).
With `Fc1ccc2nc(-c3ccccc3)nc(SCc3nnc(-c4ccccc4)o3)c2c1` the inhibition was 76.7% (active).
With `CC(C)(CSc1nncn1/N=C/c1ccco1)NS(=O)(=O)c1ccc(Cl)cc1` the inhibition was 61.2% (active).
In the case of `CCOC(=O)C(CCOc1cccc(CC)c1)C(=O)OCC`, the inhibition is reported as 57% (active).
In the case of `N#CC(C(=O)c1ccc(S(=O)(=O)N2CCCCCC2)cc1)c1nc2ccccc2[nH]1` (stereo unspecified), the inhibition is reported as 67.8% (active).
For `CCOC(=O)c1sc(N(Cc2ccccc2)C(=O)CN2C(=O)CN(C)C2=O)nc1C`, the inhibition was 57.9% (active).
With `c1ccc(Nc2nc(N3CCOCC3)c3ccccc3n2)cc1` the inhibition was 56.9% (active).
With `CC(C)(C)NC(=O)c1cc(NC(=O)c2ccco2)cc(NC(=O)c2ccco2)c1` the inhibition was 64.8% (active).
With `Cc1ccc(N2C(=O)C(Cc3ccccc3)NC2=S)cc1` (stereo unspecified) the inhibition was 78.4% (active).
In the case of `COc1ccc(C)cc1NC(=O)CCC(=O)Nc1nnc(C(F)(F)F)s1`, the inhibition is reported as 50.2% (active).
In the case of `CC(=NCc1ccco1)C1=C(O)c2ccccc2C1=O`, the inhibition is reported as 78.9% (active).
With `CCCCn1ccnc1C(=O)c1cccc(S(=O)(=O)N2c3ccccc3CC2C)c1` (stereo unspecified) the inhibition was 68.5% (active).
In the case of `O=C1Nc2ccc(Br)cc2/C1=N/N=C/C1=C(N2CCOCC2)C(=C\c2ccccc2)/CC1`, the inhibition is reported as 84.9% (active).
In the case of `CCSC(C)CC1C/C(=N/O)c2c(C)noc2C1` (stereo unspecified), the inhibition is reported as 61.3% (active).
With `O=C(c1cc(-c2cccc(O)c2)on1)N1CCc2ccccc2C1` the inhibition was 55.8% (active).
`O=C(c1cc(-c2ccc(O)cc2)on1)N1CCCc2ccccc21` was tested, and the inhibition was 55.3% (active).
For `COc1ccc(Cn2nnc3c(=O)[nH]c(C4CCN(C(=O)c5ccccc5Cl)CC4)nc32)cc1`, the inhibition was 79.7% (active).
In the case of `Cc1ccc(NC(=O)N2CCC(c3nc4c(nnn4Cc4c(F)cccc4Cl)c(=O)[nH]3)CC2)cc1`, the inhibition is reported as 87.7% (active).
